Reference: PubChem BioAssay (NCI)
Compounds without any hit were thinned out: in the full panel of roughly 83,000, 20% have a hit.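 Plates (96-well) were seeded with cells, treated with compound at one concentration, and incubated for 48 hours before percent growth was determined.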 A number with no mark means an inactive call. Active and inactive are the calls of the source. The calls were made as follows: active = growth percent below 10; inactive = the rest.

Legend:
Assay in all cases: NCI-60 one-dose screen, 48 h (100 = growth as untreated, 0 = no growth, -100 = all killed)
Settings in all cases: 10 µM unless noted
NCI-H23 lung = system: NCI-H23 lung
NCI-H226 lung = system: NCI-H226 lung
NCI-H322M lung = system: NCI-H322M lung
HOP-62 NSCLC = system: HOP-62 NSCLC
HOP-92 NSCLC = system: HOP-92 NSCLC
NCI-H522 lung = system: NCI-H522 lung
A549/ATCC NSCLC = system: A549/ATCC NSCLC
786-0 renal = system: 786-0 renal
DU-145 prostate = system: DU-145 prostate
K-562 leukemia = system: K-562 leukemia
MALME-3M melanoma = system: MALME-3M melanoma
MDA-MB-231 breast = system: MDA-MB-231 breast
RXF 393 renal = system: RXF 393 renal
SF-268 CNS = system: SF-268 CNS
SF-295 CNS = system: SF-295 CNS
SF-539 CNS = system: SF-539 CNS
UACC-257 melanoma = system: UACC-257 melanoma
M14 melanoma = system: M14 melanoma
COLO 205 colon = system: COLO 205 colon

Row | Compound | growth (NCI-H23 lung) | growth (NCI-H226 lung) | growth (NCI-H322M lung) | growth (HOP-62 NSCLC) | growth (HOP-92 NSCLC) | growth (NCI-H522 lung) | growth (A549/ATCC NSCLC) | growth (786-0 renal) | growth (DU-145 prostate) | growth (K-562 leukemia) | growth (MALME-3M melanoma) | growth (MDA-MB-231 breast) | growth (RXF 393 renal) | growth (SF-268 CNS) | growth (SF-295 CNS) | growth (SF-539 CNS) | growth (UACC-257 melanoma) | growth (M14 melanoma) | growth (COLO 205 colon)
1 | O=c1[nH]c(=O)[nH]c(=S)[nH]1 | 98.5% | 97.9% | 95.6% | 102% | 101% | 94.6% | 99.7% | 102% | 105% | 105% | 98% | 102% | 107% | 102% | 102% | 98.8% | 101% | 100% | –
2 | CCOC(=O)Oc1c(OC)cc(C(=O)O[C@@H]2C[C@@H]3CN4CCc5c([nH]c6cc(OC)ccc56)[C@H]4C[C@@H]3[C@H](C(=O)OC)[C@H]2OC)cc1OC | 74.9% | 102% | 102% | 97.9% | 19% | 73.8% | 41.8% | 78.7% | 81.5% | – | 58.9% | 43.2% | 89.8% | 75.2% | 74.3% | 79.9% | 94% | 72.1% | 88.9%
3 | NC(=O)c1ccc[n+](CC(=O)N2CCN(c3cc4c(cc3F)c(=O)c(C(=O)O)cn4C3CC3)CC2)c1 | 92.4% | 97.3% | 104% | 111% | 133% | -73.1% (active) | 104% | 74.6% | 96.4% | – | 6.59% (active) | 99.8% | – | 76.7% | 108% | 88.6% | 89.4% | 76.4% | 63.1%
4 | Cc1c2c(cc[n+]1Cc1ccccc1)c1ccc(OCc3ccccc3)cc1n2Cc1ccccc1 | -12.2% (active) | -12% (active) | -26.9% (active) | -70.9% (active) | -67.9% (active) | – | 4.01% (active) | -87.4% (active) | -33.6% (active) | -25% (active) | -73.6% (active) | -85.1% (active) | – | -90.4% (active) | -69.2% (active) | -5.52% (active) | -0.651% (active) | -87.9% (active) | -82.3% (active)
5 | COc1ccc(C(=O)c2cc3c(N)c(C(=O)Nc4cccc(Cl)c4)sc3nc2C)cc1 | 35.1% | 61.9% | 57.2% | 44.9% | 86.9% | -4.67% (active) | 32.3% | 51.6% | 18% | 6.91% (active) | 51.2% | 28.4% | – | 44.7% | 31.3% | -15.5% (active) | 71.4% | 17.9% | -1.48% (active)
